# Data as given in PubChem BioAssay (NCI).
# Compounds without any hit were thinned out: in the full panel of roughly 83,000, 20% have a hit.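 Assay: single dose, 48 h. Readout: percent growth (0 = no net growth; negative = cell death). Active: <10.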 Values without a mark were called inactive. The source made the active and inactive calls.
# Tested on: SK-MEL-2 melanoma
# Assay: NCI-60 one-dose screen, 48 h (100 = growth as untreated, 0 = no growth, -100 = all killed)
# Details: 10 µM
# Method: Growth inhibition of the SK-MEL-2 human tumor cell line is measured as a screen for anti-cancer activity. Cells are grown in 96 well plates and exposed to the test compound for 48 hours. Compounds are tested at a single concentration, which is 10^-5 M for most compounds. The reported endpoint is percent growth (GI% or GIPRCNT), where numbers from 0 - 100% represent growth inhibition, and numbers from -100% - 0 represent cell death. For example, a value of 40 represents 60% growth inhibition. A value of 0 means no net growth occurred over the course of the experiment. A value of -40 indicates 40% of cells at the beginning of the experiment died by the end of the experiment. A value of -100 means all cells are dead at the end of the experiment.
# NCI-60 Human Tumor Cell Lines Screen was performed using the standard one-dose NCI protocol, which is described in more detail at https://dtp.cancer.gov/discovery_development/nci-60/default.htm.
# Compounds with GIPRCNT values below 10 were considered active. Activity score was based on GIPRCNT using the following formula: […]
# Score is 0 for GIPRCNT values of 100 or above, 50 for GIPRCNT values of 0, and 100 for GIPRCNT values of -100.
row,Structure (SMILES),growth
1,CCCCSc1nc(Nc2ccc(/C(C)=N/NC(N)=S)cc2)c(C#N)c(-c2ccccc2)n1,90.4%
2,C=C1CCC2C3(C)COC(c4c(F)cccc4F)OC3CCC2(C)C1CC(O)C1=CCOC1=O (stereo not given),52.4%
3,O=C(/C=C/Nc1ccccc1)c1ccc2c(c1)Nc1ccccc1S2,78.1%
4,O=C(O)CCCCCCCCCCN1C(=O)/C(=C/c2cnc(-c3ccc(Cl)cc3)s2)SC1=S,-38.6% (active)
5,COc1ccc2[nH]c(=O)c(CSc3nccc(-c4ccc(Cl)cc4)n3)cc2c1,42.9%
6,CCOP(=O)(OCC)O[C@H]1CC[C@]2(C)[C@H]3CC[C@@H]4[C@@H]([C@](C)(O)CCC=C(C)C)CC[C@@]4(C)[C@]3(C)CC[C@H]2C1(C)C,17.1%
7,COc1cccc(-c2nn(-c3ccccc3)cc2-c2ccnc(NCCCNC(=O)Nc3ccc(F)cc3)c2)c1,-40.6% (active)
8,O=C(CSc1nnc(-c2ccc3nc(-c4ccccc4)[nH]c3c2)o1)Nc1ccc(Br)cc1,81.2%
9,Cc1cc(C)nc(NS(=O)(=O)c2ccc(N/C(N)=N/c3nccc(-c4cccs4)n3)cc2)n1,108%
10,Nc1n[nH]c2cccc(C#Cc3cccc(NC(=O)Nc4cc(C(F)(F)F)cc(C(F)(F)F)c4)c3)c12,-96.8% (active)
11,C=CC(=O)Nc1ccc(C(=O)/C=C/c2ccc(N(C)CCF)cc2)c(O)c1,-53.4% (active)
12,COc1cnc2c(c1)C(=O)c1c-2n(CCCNC(C)C)c(=O)c2cc(OC)c(OC)cc12,107%
13,Clc1ccc(/C=N/Nc2ncnc3sc4c(c23)CCN(Cc2ccccc2)C4)cc1,93.5%
14,O=C1Nc2ccc(Cl)cc2/C1=C/c1cccc(OCc2ccccn2)c1,-50.6% (active)
15,Nc1nc(Nc2ccc(Cl)cc2)n(Cc2cccc(Br)c2)n1,-74.7% (active)
16,O=C(Nc1ccc(OCc2ccccc2)cc1)Nc1ccc(Cl)c(C(F)(F)F)c1,-40.2% (active)
17,O=C(NO)c1ccc(Cn2ccc3c(Nc4ccccc4)ncnc32)cc1,8.71% (active)
18,O=c1[nH]c2ccc(Cl)cc2cc1CSc1ccc(Nc2nccc(-c3ccc(Cl)cc3)n2)cc1,99.2%
19,CCCCSc1nc(Nc2ccc(/C(C)=N/NC(N)=S)cc2)c(C#N)c(-c2ccc(F)cc2)n1,72.9%
20,CC1=C(c2cc(-c3ccc(Cl)cc3)c(C#N)c(N)n2)C(c2ccccc2)NC(=S)N1 (stereo not given),98.6%

row,Structure (SMILES),growth
1,O=C(c1ccccc1)n1ccc(-c2cc3cc(Br)ccc3oc2=O)n1,16.8%
2,O=c1[nH]c2ccccc2cc1CSc1ccc(Nc2nccc(-c3ccc4c(c3)OCO4)n2)cc1,108%
3,COc1ccc2nc(Cl)c(-c3cc(-c4ccccc4)nc(=O)[nH]3)cc2c1,93.3%
4,COc1cc(-c2nc3cc(Cl)c(Cl)cc3[nH]2)ccc1OCc1nnc(-c2ccc(Br)cc2)o1,0.585% (active)
5,COc1cc(/C=C/C(=O)c2ccc(S(=O)(=O)NCCNc3nc(Nc4ccc(F)cc4)nc(N(C)C)n3)cc2)cc(OC)c1OC,98.4%
6,Cc1ccc(CSc2nc(Cl)c(C#N)c(-c3ccc(F)cc3)n2)cc1,92.1%
7,O=C(Cc1ccc2c(c1)CN(C1CCC(=O)NC1=O)C2=O)NCCc1ccccc1 (stereo not given),26%
8,COc1nccnc1NS(=O)(=O)c1ccc(NC2=C(Cl)C(=O)c3nc(C)ccc3C2=O)cc1,113%
9,COc1ccc(-c2cc(C(=O)N=Nc3c(O)[nH]c4ccc(F)cc34)c3ccccc3n2)cc1,128%
10,Cn1cc(/C=N/Nc2cccc(Cl)n2)c2ccccc21,87.5%
11,COc1cc2c3c(n(CCCNCCO)c(=O)c2cc1OC)-c1nc2c(cc1C3=O)OCO2,116%
12,C=C1CCC2C3(C)COC(c4cccc(F)c4)OC3CCC2(C)C1CC(O)C1=CCOC1=O (stereo not given),75.9%
13,Cc1ccn2c(C(=O)c3ccccc3)cc(-c3cc(-c4ccc(N(C)C)cc4)c(C#N)c(N)n3)c2c1,80.9%
14,Cc1ccc2nc(COc3ccc(C(=O)NNC(=S)NCCc4ccccc4)cc3)[nH]c2c1,81.7%
15,Clc1ccc2c(N/N=C/c3c[nH]c4ccc(Br)cc34)ccnc2c1,-93% (active)
16,CN1CCN(c2ccc(Nc3nc(NCCCNC(=O)c4ccc(F)cc4)c4sccc4n3)cc2)CC1,106%
17,O=C(CS(=O)(=O)c1oc(-c2ccc(Cl)cc2)nc1S(=O)(=O)c1ccccc1)N1CCCC1,82.8%
18,O=C(c1ccc(Cl)cc1)C1[C@H](c2ccccc2Br)[C@@H](c2ccccc2)NC12C(=O)Nc1ccc(Br)cc12 (stereo not given in full),-51% (active)
19,Cc1cc2nc3c4ccccc4n(CCO)c3nc2cc1C,101%
20,COc1cc2c3c(n(CCCn4ccnc4)c(=O)c2cc1OC)-c1nc2c(cc1C3=O)OCO2,123%
